Where “and” joins values, the source holds several entries; their conditions need not be identical. Identical values can stand only once. Screen size: about 5,500 compounds; about 2,000 (36%) were called active. Roughly 18% stayed inconclusive and do not appear here. Rule as the data show it: active = normalized growth mostly below about 0.91 (no sharp cut-off); inconclusive = no clear call, values can overlap the other calls; inactive = mostly above about 0.92. This is one part of the list.
Assay: chemical genetic growth profiling, strain panel (AID 1159580);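 also: tested at 20 µM; growth read once vehicle control cultures reached saturation at 30 °C; 1 = growth at the plate median or of vehicle wells; lower values mean less growth of the strain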
Conditions: S. cerevisiae deletion strains, growth OD

Measured: normalized growth

COc1ccc2c3c1O[C@H]1C[C@@H](O)C=C[C@@]31CCN(C)C2
inactive: locus YAL013W, strain DEP1, stronger effect = lower value 1.01 | locus YAL021C, strain ccr4, stronger effect = lower value 1.02 | locus YAL026C, strain drs2, stronger effect = lower value 0.993 | locus YAL030W, strain snc1, stronger effect = lower value 0.984 | locus YBL061C, strain skt5, stronger effect = lower value 0.994 | locus YBR009C, strain hhf1, stronger effect = lower value 1.01 | locus YBR021W, strain FUR4, stronger effect = lower value 0.999 | locus YBR023C, strain chs3, stronger effect = lower value 0.992 | locus YBR171W, strain sec66, stronger effect = lower value 1.01 | locus YBR229C, strain ROT2, stronger effect = lower value 1 | locus YBR231C, strain swc5, stronger effect = lower value 0.984 | locus YBR279W, strain paf1, stronger effect = lower value 0.992 | locus YCL011C, strain gbp2, stronger effect = lower value 0.998 | locus YCL016C, strain dcc1, stronger effect = lower value 0.999 | locus YCL029C, strain bik1, stronger effect = lower value 1.02 | locus YCL061C, strain MRC1, stronger effect = lower value 1.02 | locus YCL069W, strain vba3, stronger effect = lower value 1 | locus YCR088W, strain abp1, stronger effect = lower value 1 | locus YDL005C, strain med2, stronger effect = lower value 0.995 | locus YDL035C, strain GPR1, stronger effect = lower value 1.01 | locus YDL040C, strain nat1, stronger effect = lower value 1 | locus YDL074C, strain BRE1, stronger effect = lower value 1 | locus YDL101C, strain DUN1, stronger effect = lower value 0.996 | locus YDL134C, strain PPH21, stronger effect = lower value 1.01 | locus YDL185W, strain tfp1, stronger effect = lower value 1.02 | locus YDL192W, strain arf1, stronger effect = lower value 1.01 | locus YDR001C, strain nth1, stronger effect = lower value 0.998 | locus YDR069C, strain doa4, stronger effect = lower value 0.997 | locus YDR101C, strain arx1, stronger effect = lower value 1.01 | locus YDR137W, strain rgp1, stronger effect = lower value 1.03 | locus YDR150W, strain NUM1, stronger effect = lower value 1.01 | locus YDR159W, strain sac3, stronger effect = lower value 0.935 | locus YDR162C, strain NBP2, stronger effect = lower value 0.97 | locus YDR195W, strain ref2 0.946 | locus YDR297W, strain sur2, stronger effect = lower value 1.01 | locus YDR318W, strain mcm21, stronger effect = lower value 1.05 | locus YDR334W, strain swr1, stronger effect = lower value 0.994 | locus YDR335W, strain msn5, stronger effect = lower value 1.02 | locus YDR388W, stronger effect = lower value 1.01 | locus YDR392W, strain spt3, stronger effect = lower value 1.05 | locus YDR502C, strain sam2, stronger effect = lower value 1.01 | locus YEL003W, strain gim4, stronger effect = lower value 0.985 | locus YEL037C, strain rad23, stronger effect = lower value 1 | locus YEL061C, strain CIN8 (second series), stronger effect = lower value 1.01 | locus YEL061C, strain CIN8, stronger effect = lower value 1.01 | locus YER015W, strain faa2, stronger effect = lower value 0.993 | locus YER016W, strain bim1, stronger effect = lower value 1.01 | locus YER110C, stronger effect = lower value 1.02 | locus YER111C, strain swi4, stronger effect = lower value 0.997 | locus YER155C, strain BEM2 (second series), stronger effect = lower value 1.01 | locus YER155C, strain BEM2, stronger effect = lower value 0.998 | locus YER167W, strain BCK2, stronger effect = lower value 1.03 | locus YFR010W, strain ubp6, stronger effect = lower value 0.986 | locus YGL078C, strain dbp3, stronger effect = lower value 0.992 | locus YGL086W, strain mad1, stronger effect = lower value 1.04 | locus YGL167C, strain pmr1, stronger effect = lower value 0.997 | locus YGL173C, strain kem1, stronger effect = lower value 0.997 | locus YGL227W, strain vid30, stronger effect = lower value 0.997 | locus YGL240W, strain doc1, stronger effect = lower value 0.999 | locus YGL248W, strain PDE1, stronger effect = lower value 1.01 | locus YGL253W, strain hxk2, stronger effect = lower value 1.01 | locus YGR078C, strain PAC10, stronger effect = lower value 0.981 | locus YGR135W, strain pre9, stronger effect = lower value 1 | locus YGR229C, strain SMI1, stronger effect = lower value 0.981 | locus YGR252W, strain gcn5, stronger effect = lower value 1.08 | locus YHR013C, strain ard1, stronger effect = lower value 1.01 | locus YHR027C, strain rpn1, stronger effect = lower value 1 | locus YHR030C, strain SLT2, stronger effect = lower value 1.01 and 0.985 | locus YHR079C, strain IRE1 (second series), stronger effect = lower value 1.02 | locus YHR079C, strain IRE1, stronger effect = lower value 0.989 | locus YHR094C, strain hxt1, stronger effect = lower value 1.01 | locus YHR129C, strain ARP1, stronger effect = lower value 1.01 | locus YHR142W, strain chs7, stronger effect = lower value 0.982 | locus YHR200W, strain rpn10, stronger effect = lower value 1.02 | locus YIL066C, strain RNR3, stronger effect = lower value 1.01 | locus YIL073C, strain SPO22, stronger effect = lower value 1.04 | locus YIL125W, strain kgd1, stronger effect = lower value 1.01 | locus YIR030C, strain dcg1, stronger effect = lower value 1.02 | locus YJL092W, strain hpr5, stronger effect = lower value 1 | locus YJL095W, strain BCK1 (second series), stronger effect = lower value 1.01 | locus YJL095W, strain BCK1, stronger effect = lower value 1.01 and 0.995 | locus YJL115W, strain asf1, stronger effect = lower value 1.01 | locus YJL129C, strain trk1, stronger effect = lower value 0.983 | locus YJL134W, strain LCB3, stronger effect = lower value 1.01 | locus YJL154C, strain vps35, stronger effect = lower value 1.01 | locus YJL164C, strain tpk1, stronger effect = lower value 1 | locus YJL166W, strain qcr8, stronger effect = lower value 1.01 | locus YJL168C, strain set2, stronger effect = lower value 1.01 | locus YJL187C, strain SWE1 (second series), stronger effect = lower value 1 | locus YJR043C, strain POL32, stronger effect = lower value 1.03 | locus YJR066W, strain TOR1, stronger effect = lower value 0.935

Source: PubChem BioAssay AID1159580 (chemical genetic matrix, 2015)
